From PubChem BioAssay
HT1080-NT tox: kills 2HG-producing HT-1080-NT fibrosarcoma cells | HT-1080-NT fibrosarcoma viability, CellTiter-Glo ATP luminescence, 48 h | Potency, µM (doses to about 46.1 µM), usual class: cytotoxic | 360,000 tested, 1.6% active;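 further: NT is the 2HG producing partner of a matched IDH1 knockdown line; nearly all actives have a fitted effect of over 55% in size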
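Read-out is CellTiter-Glo luminescence after 10 minutes at room temperature, following 48 hours' compound treatment of HT-1080-NT cells (750 cells/well, RPMI, 5% FBS, 37 degrees C).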
TDP1 cell CPT: DT40-hTDP1 cell growth loss with CPT. chicken DT40 Tdp1-/-;hTDP1 cells + 20 nM CPT, ATP luminescence, 48 h. Potency, µM (titrated, usually from 46.2 µM), usual class: inhibitors. 420,000 tested, 12% active; further: nearly all actives have a fitted effect of over 55% in size
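Cell growth measured by CellTiter-Glo luminescence after a minimum 48 h, 37 C compound exposure with 20 nM CPT in Tdp1-knockout DT40 cells stably expressing hTDP1, seeded 400/well; qHTS titration format.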
HT1080 IDH1KD tx: HT-1080 IDH1 knockdown cell toxicity (counter line). Potency, µM (series often up to 46.1 µM), most hits filed as cytotoxic. 360,000 tested, 2% active. HT-1080 IDH1 knockdown viability, ATP luminescence, 48 h. AID 686971
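Knockdown cells (IDH1KD HT-1080) received compounds 2 h after plating at 750 cells/well and were kept 48 h at 37 °C in 5% FBS RPMI. A CellTiter-Glo luminescence read gave % activity for curve fitting.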
IL-1B inflam inh: inflammasome signaling inhibition, IL-1 beta readout; THP-1 LPS/ATP IL-1B secretion, AlphaLISA, 16 h; active compounds read low; activity change, % at 57.5 µM; 360,000 tested, 4.7% active; AID 743279; in the data active means activity change below about -50%; inconclusive means mostly about -30% to -49%
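Secreted IL-1B measured by AlphaLISA bead assay after 16 h compound exposure of THP-1 cells; compounds (final up to 57.5 uM) added 1 h before LPS (250 ng/mL) and ATP (1.25 mM) stimulation; lower signal means less secretion.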
TDP1 cell noCPT: qHTS for Inhibitors of human tyrosyl-DNA phosphodiesterase 1 (TDP1): qHTS in cells in absence of CPT | DT40 Tdp1-/- hTDP1 cells, no CPT, ATP luminescence, 48 h | Potency, µM (titrated, usually from 46.2 µM), hits mostly inhibitors | 420,000 tested, 15% active | AID 686978, 2013; further: nearly all actives have a fitted effect of over 55% in size
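Chicken DT40 Tdp1-/- cells stably complemented with human TDP1 were seeded at 400 cells/well with DMSO in place of 20 nM camptothecin. After compound pinning, cells grew at least 48 hr at 37 °C; viability read by CellTiter-Glo luminescence.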
Numbers stand for hits; i = inactive; ? = inconclusive; nt = no result given; ! = not confirmed by another sample; [ ] = another dose, or the depositor's remark. Sampled rows, rich in hits. Any-hit rate of the full collection: about 19%. Unless noted, the call rests on the fitted dose curve; in most records, active means well fitted curve in the direction sought with a large enough effect; inconclusive means small, poorly fitted or top-dose-only effect, or another doubt; inactive means no such curve, though single readings can be large; an effect the other way counts as inactive or inconclusive.

SMILES	HT1080-NT tox	TDP1 cell CPT	HT1080 IDH1KD tx	IL-1B inflam inh	TDP1 cell noCPT
COC(=O)C1CCCCN1C(=O)CCc1nnc(CCc2c[nH]c3ccccc23)o1 (centres undefined)	i	?	i	i	i
COc1ccc(NC(=S)NNC(=O)c2ccccc2OC(F)F)cc1	3.5µM	13µM	3.5µM	i	18µM
CC(C)(C)OC(=O)N1CCC(c2c(C(=O)NCCN3CCOCC3)cnn2-c2ccccc2)CC1	nt	5.8µM	nt	nt	5.8µM
COC(=O)c1ccccc1NC(=S)NC(NC(=O)c1ccccc1[N+](=O)[O-])C(Cl)(Cl)Cl (centres undefined)	i	i	i	i	i
CN(C)c1ccc(Nc2nc(N)c3ccccc3n2)cc1	?	26µM	?	-96	13µM
CCCCC(C)(O)C/C=C/[C@H]1[C@H](O)CC(=O)[C@@H]1CCCCCCC(=O)OC (some centres undefined)	nt	?	nt	nt	1.5µM
Cc1ccnc(NC(=O)c2cc(S(=O)(=O)NCc3ccccc3)ccc2C)c1	i	i	i	i	i
O=C(O)CNS(=O)(=O)c1cccc(Cl)c1	i	i	i	i	i
C[C@H](CO)N1C[C@H](C)[C@@H](CN(C)S(C)(=O)=O)Oc2c(NC(=O)c3ccncc3)cccc2C1=O	i	i	i	i	i
CN(c1ccccc1)S(=O)(=O)c1cccc(NC(=O)c2nn(C)c(=O)c3ccccc23)c1	i	?	i	i	?
COc1ccc(NC(=O)C2(C)Cc3c(-c4ccccc4)ccnc3O2)cn1 (centres undefined)	?	5.8µM	?	i	6.51µM
Cc1ccc(CNC(=O)C2CCN(S(=O)(=O)c3cn(C)cn3)CC2)cc1	nt	i	nt	nt	i
Cn1c(CCn2ccccc2=O)nc2cc(NC(=O)COc3ccccc3)ccc21	i	i	i	i	i
Cc1cc(NC(=O)CSc2nnnn2-c2ccc(C(C)C)cc2)no1	i	?	i	i	?
Cc1cc2cc(C(c3nnnn3CC3CCCO3)N3CCCc4ccccc43)c(=O)[nH]c2cc1C (centres undefined)	?	?	11µM	?	?
O=C(COC(=O)/C=C/c1cn(-c2ccccc2)nc1-c1ccc2c(c1)OCCO2)NC1CCS(=O)(=O)C1 (centres undefined)	i	?	i	?	21µM
Cc1ccc(C)c(CSc2cn(CC(=O)N3CCCCCC3)c3ccccc23)c1	nt	i	nt	nt	i
CCc1nc2ccc(C(=O)N3CCN(S(=O)(=O)CC)CC3)cn2c1N(C)C(=O)c1cccc(OC)c1	i	i	i	i	i
CC(C)N(CCCNC(=O)Cn1c(=O)c2cccn2c2ccc(F)cc21)Cc1ccccc1	i	i	i	i	i
Oc1[nH]c2ccc(Br)cc2c1N=Nc1ccc(C(F)(F)F)cn1	i	?	i	-57	?
CCN(CC(=O)Nc1ccc(S(=O)(=O)N2CCCC2)cc1)Cc1ccccc1	i	16µM	i	i	?
Cc1nc2c(c(C)nn2-c2ccccc2)c(C)c1CCC(=O)Nc1ccc(CN2CCCC2)cc1	14.6µM	16.4µM	20.6µM	-97.1	?
Cc1ccccc1C1(CC(=O)N2CCC[C@H]2C(N)=O)CC(=O)N(C2CCCC2)C1=O (some centres undefined)	nt	i[9.04 µM]	nt	nt	i
CC(=O)Nc1ccc(S(=O)(=O)Nc2cc(Cl)ccc2N2CCOCC2)cc1	i	i	i	i	?
Cn1c(=O)c2c(nc(Sc3ncccn3)n2Cc2ccccc2Cl)n(C)c1=O	i	?	i	i	?
SMILES	HT1080-NT tox	TDP1 cell CPT	HT1080 IDH1KD tx	IL-1B inflam inh	TDP1 cell noCPT
O=S1(=O)CC=C(CSC(=S)NC2CCS(=O)(=O)C2)C1 (centres undefined)	i	10µM	i	-97	?
COC(=O)Cc1ccc(NC(=O)c2ccc(C(C)(C)C)cc2)cc1	i	?	i	-50	?
O=C(CNC(=O)C1COc2ccccc2O1)N/N=C/c1ccc(O)cc1O (centres undefined)	i	6.5µM	?	i	6.5µM
O=C(Nc1ccncc1)c1ccc(NS(=O)(=O)c2cccc(F)c2)cc1	i	?	i	i	21µM
COc1ccc(NC(=O)CN(C)C(=O)C2=NN(c3ccccc3)C(=O)CC2)cc1	i	i	i	i	i
CCN1C(=O)[C@H]2[C@@H](c3ccc(-c4ccc(F)cc4)c(OC)c3)N[C@@](C)(C(=O)OC)[C@H]2C1=O	i	13µM	i	i	?
CCCN(N=Nc1cccc([N+](=O)[O-])c1)c1cccc([N+](=O)[O-])c1	i	?	i	-50.6	?
COc1ccccc1NS(=O)(=O)c1ccc(N/N=C/C=C/c2ccccc2[N+](=O)[O-])c([N+](=O)[O-])c1	i	i	i	i	?
COc1ccc(Cn2cc(C(=O)c3ccc(Cl)cc3)c(=O)c3cc4c(cc32)OCO4)cc1	nt	?	nt	nt	23µM
CC(=O)Nc1ccc(-c2ccnc3c2CC(C(=O)Nc2ccccc2)O3)cc1 (centres undefined)	?	4.6µM	18µM	i	5.8µM
O=C(c1ccc(-c2ccc(Cl)cc2)o1)N1CCN(c2ccc([N+](=O)[O-])cc2Cl)CC1	?	5.2µM	?	i	2.6µM
COc1ccccc1N1CCN(CC(=O)c2c(C)n(C)c3ccccc23)CC1	i	?	i	i	?
COc1ccc(N(C(=O)Cn2nnc3ccccc32)C(C(=O)NCc2ccco2)c2ccncc2)cc1 (centres undefined)	i	i	i	i	i
COc1ccc(C)cc1NC(=O)c1oc2ccc(S(=O)(=O)N3CCCCC3)cc2c1C	nt	i	nt	nt	i
COc1cccc(C2(CC(=O)N3CCCCC3CO)CC(=O)N(C)C2=O)c1 (centres undefined)	nt	i[9.04 µM]	nt	nt	i
O=C(CC(c1ccccc1)C1CCCCC1=O)c1ccccc1 (centres undefined)	i	18µM	i	i	16µM
O=C(/C=C/c1ccco1)NC(=S)Nc1ccccc1N1CCCC1	i	?	i	i	21µM
O=C(O)CCNc1ccc2c(c1)OCCO2	i	i	i	i	i
